Records with an inconclusive call do not appear. Entries that show only a call come without a potency. The source made the active and inactive calls. Calls follow the shape of the dose curve; as a rule, active = well fitted inhibition curve with a large enough effect; inconclusive = small, poorly fitted or top-dose-only effect; inactive = flat fitted curve, though single readings scatter.
Potency is read from the fitted curve at half-maximal effect.

For this test, the target named is Ubiquitin carboxyl-terminal hydrolase 1 (Homo sapiens) (UniProt O94782). Briefly: Inhibitors of USP1/UAF1: Pilot qHTS (AID 504865). Also: nearly all actives have a fitted effect of over 35% in size. The following applies: purified USP1/UAF1, Ub-rhodamine cleavage fluorescence; series mostly up to 114 µM. Put shortly: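 Deubiquitinase activity followed as kinetic rhodamine fluorescence release from 150 nM Ub-Rho. 1 nM USP1/UAF1 with compound, after 15 min room-temperature preincubation, in HEPES pH 7.8 buffer containing TCEP, EDTA, BSA and Tween-20.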
Ubiquitin carboxyl-terminal hydrolase 1 (Homo sapiens), sequence (O94782 whole entry, looked up): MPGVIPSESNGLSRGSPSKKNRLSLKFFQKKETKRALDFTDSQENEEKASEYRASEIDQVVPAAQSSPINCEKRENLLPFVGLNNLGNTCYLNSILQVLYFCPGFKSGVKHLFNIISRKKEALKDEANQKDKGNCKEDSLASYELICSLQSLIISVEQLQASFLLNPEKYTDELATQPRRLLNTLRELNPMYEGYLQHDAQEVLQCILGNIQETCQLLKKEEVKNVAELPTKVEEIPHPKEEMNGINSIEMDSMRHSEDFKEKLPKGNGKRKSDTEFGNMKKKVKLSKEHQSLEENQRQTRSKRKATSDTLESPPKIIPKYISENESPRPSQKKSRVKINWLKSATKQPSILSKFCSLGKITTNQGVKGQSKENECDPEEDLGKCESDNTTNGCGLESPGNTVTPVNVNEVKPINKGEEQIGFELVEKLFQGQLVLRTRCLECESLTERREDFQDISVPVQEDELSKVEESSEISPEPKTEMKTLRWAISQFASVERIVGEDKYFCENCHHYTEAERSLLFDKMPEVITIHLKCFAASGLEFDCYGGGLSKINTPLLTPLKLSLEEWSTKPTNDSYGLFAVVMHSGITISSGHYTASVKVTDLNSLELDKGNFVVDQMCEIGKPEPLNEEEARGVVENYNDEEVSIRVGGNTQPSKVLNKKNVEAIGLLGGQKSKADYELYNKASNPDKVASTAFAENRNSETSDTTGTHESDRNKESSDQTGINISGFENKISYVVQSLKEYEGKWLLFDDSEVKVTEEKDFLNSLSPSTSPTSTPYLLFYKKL
(In qHTS, concentration-response curves come from the screen itself.)
Turning to `C[N+]12CCC(CC1)[C@@H](OC(=O)C(O)(c1ccccc1)c1ccccc1)C2`, the Potency result is “inactive”.
In the case of `CC(=O)O[C@H]1C[C@H]2CC[C@@H]3[C@H]4C[C@@H]([N+]5(C)CCCCC5)[C@@H](OC(C)=O)[C@]4(C)CC[C@@H]3[C@@]2(C)C[C@@H]1[N+]1(C)CCCCC1`, the Potency entry was “inactive”.
For `CN1[C@@H]2CC(OC(=O)[C@@H](CO)c3ccccc3)C[C@@H]1[C@H]1O[C@H]12` (stereo not given in full) the value was “inactive”; for `O=C(NC(=O)c1c(F)cccc1F)Nc1ccc(Cl)cc1`, “inactive”.
For `CN1C[C@@H](C(=O)N[C@@]2(C)O[C@]3(O)C4CCCN4C(=O)[C@@H](Cc4ccccc4)N3C2=O)C=C2c3cccc4[nH]cc(c34)C[C@@H]21` (stereo not given in full) the value was 50.1 µM (active).
With `C/C=C1/C[C@@H](C)[C@](O)(CO)C(=O)OCC2=CCN3CC[C@@H](OC1=O)C23` (stereo not given in full) the entry was “inactive”.
On to `NC[C@@H]1O[C@H](OC2[C@@H](CO)O[C@@H](OC3[C@H](O)[C@H](N)C[C@H](N)[C@H]3OC3O[C@H](CO)[C@@H](O)[C@H](O)[C@@H]3N)[C@H]2O)C(N)[C@H](O)[C@@H]1O` (stereo not given in full), for which the Potency entry is “inactive”.
Regarding `Cc1cc2nc3c(=O)[nH]c(=O)nc-3n(C[C@H](O)[C@H](O)[C@H](O)COP(=O)(O)OP(=O)(O)OC[C@H]3O[C@@H](n4cnc5c(N)ncnc54)[C@H](O)[C@@H]3O)c2cc1C`, the Potency was 50.1 µM (active).
For `CC[N+](C)(CC)CCC[n+]1c(-c2ccccc2)c2cc(N)ccc2c2ccc(N)cc21`, the Potency was 7.94 µM (active).
For `CC1(C)S[C@H]2[C@@H](N)C(=O)N2[C@H]1C(=O)O`, the Potency result is “inactive”.

The values above are taken from PubChem BioAssay (NCATS).
